Compound activity (PubChem)
TDP1 inh: inhibitors of human tyrosyl-DNA phosphodiesterase TDP1 | 0.28% of 350,000 active | AID 485290 | Potency, µM (highest dose often 130 µM), inactives show at the top dose activity change, negative = inhibition, hits mostly inhibitors | recombinant TDP1, AlphaScreen DNA substrate cleavage | Q9NUW8; note: % is set by controls: 0 for no effect and ±100 for the full control effect; nearly all actives have a fitted effect of over 40% in size
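Signal: AlphaScreen proximity between streptavidin donor and anti-FITC acceptor beads on intact substrate. Reaction: Tdp1 1 nM, substrate 15 nM final, 5 min RT after 15 min compound preincubation.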
POLI inh: blocks human DNA polymerase iota activity. Q9UNA4. Pol iota fluorescent replication assay, 10 min. Potency, µM (highest dose often 115 µM), without a hit: at the top dose activity, negative = inhibition, most hits filed as inhibitors. 1% of 390,000 active
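Pol iota at 10 nM preincubated 15 min with compounds at room temperature; reaction started with fluorescent substrate, 50 nM final. Fluorescence read kinetically at 0 and 10 min; buffer-only wells as negative control.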
FEN1 inh: blocks human flap endonuclease 1; P39748; Recombinant FEN1 flap cleavage, fluorescence, 15 min; Potency, µM (highest dose often 114 µM), inactives show top-dose activity change, negative = inhibition, actives largely listed as inhibitors; 0.35% of 390,000 active; AID 588795; note: % is set by controls: 0 for no effect and ±100 for the full control effect; nearly all actives have a fitted effect of over 65% in size
Target sequence (P39748 whole entry, looked up): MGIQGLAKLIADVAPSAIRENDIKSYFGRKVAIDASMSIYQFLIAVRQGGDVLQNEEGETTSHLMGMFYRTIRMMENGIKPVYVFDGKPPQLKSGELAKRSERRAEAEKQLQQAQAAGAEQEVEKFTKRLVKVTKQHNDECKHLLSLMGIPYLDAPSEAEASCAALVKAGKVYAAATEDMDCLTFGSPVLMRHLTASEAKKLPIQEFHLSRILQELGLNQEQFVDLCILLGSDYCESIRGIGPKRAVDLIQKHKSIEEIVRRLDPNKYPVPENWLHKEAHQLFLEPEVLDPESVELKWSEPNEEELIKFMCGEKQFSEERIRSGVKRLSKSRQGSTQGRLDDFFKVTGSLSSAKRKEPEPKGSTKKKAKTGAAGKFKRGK
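Read-out was taken twice, immediately and after 15 min, following addition of 50 nM substrate to 10 nM FEN1 that had sat with test compound for 15 min at room temperature. Curves came from a four-parameter Hill model.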
POLH inh: blocks human DNA polymerase eta activity; Q9Y253; Potency, µM (top dose mostly 114 µM), for the others: top-dose activity change, negative = inhibition, actives largely listed as inhibitors; recombinant Pol eta, fluorescent DNA replication assay; 1.2% of 390,000 active; AID 588591; note: % is set by controls: 0 for no effect and ±100 for the full control effect
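Fluorescent replication assay: 50 nM final substrate added after a 15 min room-temperature compound preincubation with 10 nM enzyme. Signal taken at 0 min and again at 10 min.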
Pol kappa inh: inhibitors of human DNA polymerase kappa; Potency, µM (series often up to 107 µM), for the others: at the top dose activity, negative = inhibition, actives largely listed as inhibitors; Q9UBT6; purified Pol kappa, fluorescent DNA synthesis assay, 10 min; AID 588579; 0.53% of 400,000 active; note: % is set by controls: 0 for no effect and ±100 for the full control effect
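Here, compound and 10 nM enzyme are combined for 15 min at room temperature; adding 50 nM substrate (final) starts DNA synthesis, tracked by fluorescence at 0 and 10 min against buffer-only wells.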
Pol beta inh: inhibitors of human DNA polymerase beta; P06746; Pol beta primer extension/strand displacement, fluorescence kinetic; Potency, µM (titrated, usually from 114 µM), for the others: at the top dose activity change, negative = inhibition, actives largely listed as inhibitors; 1.3% of 340,000 active; note: % is set by controls: 0 for no effect and ±100 for the full control effect
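Curves were derived by four-parameter Hill fits of normalized qHTS data. The kinetic fluorescent primer-extension read was taken at 0 and 10 min after 50 nM substrate, following a 15 min room-temperature preincubation of 10 nM enzyme with compounds.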
Active calls of the source: *; ? = inconclusive; nt = not tested or not shown; [ ] = dose if it differs, or a comment. The list is not random: actives were taken first. Their share in the collection is about 2.4%. Calls come from the whole dose curve; as a rule, active = well fitted curve in the direction sought with a large enough effect; inconclusive = small, poorly fitted or top-dose-only effect, or another doubt; inactive = no such curve, though single readings can be large; an effect the other way counts as inactive or inconclusive. Potency is the fitted concentration of half-maximal effect.

SMILES	TDP1 inh	POLI inh	FEN1 inh	POLH inh	Pol kappa inh	Pol beta inh
O=C1C(=NO)CCc2ccccc21	nt	?	-4%	18µM*	-23%	nt
CCC(=O)Nc1nnc(Sc2ccc(N(C)C)cc2)s1	45µM*	?	-1%	-4%	-9%	50µM*
O=C1CCCC2=C1C1(CCCC1)N=C(Nc1nc3ccccc3n1Cc1ccccc1)N2	1%	nt	nt	nt	nt	nt
CC(C)(C)c1ccc(O)c(N=Cc2cc3c(cc2[N+](=O)[O-])OCO3)c1	nt	-1%	-19%	7%	-4%	1%
COc1ccccc1CNC(=O)CCCn1c(=O)c2ccccc2n(Cc2ccccc2C#N)c1=O	2%	1%	-3%	-4%	-9%	21%
C[C@@](N)(C(=O)O)c1ccc(C(=O)O)cc1	-5%	nt	nt	nt	3%[19.4 µM]	nt
Cn1cnc([N+](=O)[O-])c1SCC(O)CN1CCCCC1 (stereo not given)	4%	-12%	-4%	-1%	5%	-15%
Cc1ccc(/C=C/c2nc3ccccc3s2)s1	nt	24%	-15%	-11%	-8%	-7%
CC(C)CC[n+]1ccn(-c2nc3ccccc3nc2[N-]S(=O)(=O)c2ccccc2)c1	nt	22%	-2%	-12%	-11%	79µM*
COCC(C)NC(=O)C(C)N1c2cccc3cccc(c23)S1(=O)=O (stereo not given)	20µM*	145%	8%	-4%	-2%	1%
Cc1ccc(OCC(=O)N/N=C/c2cccn2C)cc1C	9%	2%	3%	-7%	-11%	-2%
COc1ccc(NC(=O)Cn2ccn(-c3ccc(C)c(C)c3)c(=O)c2=O)cc1Cl	-6%	38%	1%	-7%	-9%	-15%
C[C@@H]1COC(=O)[C@@H](Cc2ccc(F)cc2)C/C=C\C[C@@H](CC(=O)NCCO)C(=O)N1	0%	33%	-4%	-13%	-7%	nt
NC(=O)CSc1nnc(NC(=O)C2CC(=O)N(c3ccc(F)cc3)C2)s1 (stereo not given)	4%	6%	-4%	50µM*	-5%	1%
C#CCOCCOCCOCCNc1nc(N2CCN(C(=O)CCCCCCCCCCNC(=O)[C@@H](CCC(=O)O)n3cc(CCCCCN)nn3)CC2)nc(N2CCN(C(=O)CCCCCCCCCCNC(=O)[C@H](CCCCN)n3cc(C[C@@H](C)CC)nn3)CC2)n1	6%	3%	?	89µM*	16%	nt
NC(C(=O)NC1C(=O)N2C(C(=O)O)=C(Cl)CSC12)c1ccccc1 (stereo not given)	?	nt	nt	nt	-16%[60.1 µM]	nt
COc1cccc(NS(=O)(=O)c2ccc3[nH]cc(C(=O)NC4CCCCC4)c(=O)c3c2)c1	-2%	?	-7%	89µM*	-32%	?
CCOc1ccc(N(CC(=O)NCc2ccccc2)S(C)(=O)=O)cc1	2%	15%	9%	-10%	-2%	1%
O=C(CNC(=O)c1ccccc1O)N/N=C/c1cc(Br)ccc1OC(=O)/C=C/c1ccco1	9%	?	?	?	?	-4%
CCOc1cc(/C=C2/C(=N)N3C(=NC2=O)SN=C3S(=O)(=O)CC)ccc1OC(=O)c1ccco1	6%	?	-4%	79µM*	4%	-9%
Cc1ccc2c(=O)c(C(=O)c3cccc(Cl)c3)cn(CC(=O)NC3CCCCC3)c2n1	3%	-6%	17%	6%	-12%	-24%
COc1ccccc1C1CN(c2ccccc2)N=C1c1cccs1 (stereo not given)	7.9µM*	-2%	-16%	2%	-14%	1%
NC[C@@H]1O[C@H](O[C@@H]2[C@H](O[C@@H]3O[C@H](CO)[C@@H](O)[C@@H]3O)[C@@H](O)[C@@H](N)C[C@H]2N)[C@@H](N)[C@H](O)[C@@H]1O	5%[56.1 µM]	nt	nt	nt	-5%[12 µM]	nt
NC(=O)c1ccc(NC(=O)Cc2cccs2)cc1	0%	?	13%	50µM*	?	40µM*
CC[n+]1c(/C=C/C=C2/N(C)c3ccccc3C2(C)C)sc2ccccc21	nt	nt	nt	nt	27µM*	nt
CCCCCCC[n+]1ccc(/C=C/c2c[nH]c3ccccc23)c2ccccc21	nt	?	25µM*	nt	32µM*	nt
